Screening results (PubChem)
Rows were chosen to be rich in hits. Some 3.4% of all compounds tested hit in one or more screens of this group.
Gli-Sufu antag: antagonists of Gli-Sufu signaling. Sufu-KO-LIGHT fibroblasts, Gli luciferase reporter luminescence. inhibition, % at 5 µM. actives 0.74% (n = 340,000). AID 588413;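 active means inhibition above about 55%, limit read from the data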;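 further: 0% = DMSO-treated cells and 100% = wells with medium but no cells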
GalR3 antag: blocks the human galanin receptor 3; HEK293 GalR3-CNG cAMP membrane potential fluorescence; galR3 body fused to GalR1 C-terminus; inhibition, % at 3 µM; actives 0.44% (n = 360,000); AID 651719;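 active means inhibition above the screen-wide average plus 3 SD, cut at about 13% in these data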;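 further: forskolin and galanin both at EC90 stimulate the cells; cAMP rise reported by CNG channel membrane potential dye signal; 0% = forskolin plus galanin with DMSO and 100% = forskolin alone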
Target sequence (O60755 1-299 limits assumed): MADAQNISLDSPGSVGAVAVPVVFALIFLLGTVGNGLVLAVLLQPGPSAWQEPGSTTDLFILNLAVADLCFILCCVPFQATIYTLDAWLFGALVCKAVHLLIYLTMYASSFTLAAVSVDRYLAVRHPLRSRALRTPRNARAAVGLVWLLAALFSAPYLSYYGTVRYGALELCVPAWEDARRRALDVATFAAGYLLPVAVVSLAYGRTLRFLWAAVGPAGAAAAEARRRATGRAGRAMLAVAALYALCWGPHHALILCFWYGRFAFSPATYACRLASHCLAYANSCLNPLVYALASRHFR
GAA850 FXN act: activators of GAA850 frataxin (FXN) promoter; HEK293 lucGAA850 FXN promoter luciferase reporter, 24 h; percent of 10 µM SAHA response; activation, % at 6 µM; actives 0.56% (n = 360,000); AID 540364;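 active means activation above the average of all compounds screened plus 3 SD, cutoff fixed separately per campaign, cut at about 7.5% in these data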;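 further: 0% = DMSO wells and 100% = 10 µM SAHA wells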
COUP-TFII inh: NR2F2 (human) inhibition, primary screen; P24468; HEK293T NGFI-A luciferase reporter, luminescence; inhibition, % at 8.6 µM; actives 0.7% (n = 370,000); AID 686940;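 active means inhibition above a per-plate cutoff, mean inhibition of test wells between control levels plus 3 SD, cut at about 38% in these data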;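 further: cells cotransfected with COUP-TFII expression vector driving the NGFI-A reporter; 0% = median of COUP-TF2 test wells and 100% = reporter-only cells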
Target sequence (P24468 whole entry, looked up): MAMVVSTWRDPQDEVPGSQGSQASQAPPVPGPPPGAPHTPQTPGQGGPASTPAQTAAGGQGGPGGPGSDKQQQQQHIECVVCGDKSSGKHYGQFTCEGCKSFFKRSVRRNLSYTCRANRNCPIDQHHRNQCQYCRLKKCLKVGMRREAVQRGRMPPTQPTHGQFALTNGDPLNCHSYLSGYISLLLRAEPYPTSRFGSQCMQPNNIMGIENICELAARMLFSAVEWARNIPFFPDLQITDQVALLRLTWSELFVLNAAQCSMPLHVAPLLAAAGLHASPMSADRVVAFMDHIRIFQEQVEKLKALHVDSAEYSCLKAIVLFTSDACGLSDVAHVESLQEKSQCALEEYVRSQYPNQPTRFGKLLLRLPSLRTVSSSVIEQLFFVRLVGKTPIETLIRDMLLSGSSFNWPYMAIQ
SMARCA2 activ: SMARCA2 function activation, primary screen. actives 1% (n = 370,000). MG213 cells, MMTV-luciferase reporter, dexamethasone, overnight. activation, % at 9.1 µM; in the data active means activation above about 7.8%;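 further: 0% = vehicle wells and 100% = reference activator wells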
Cardio protect: modulators protecting cardiomyocytes from myocardial damage; H9c2 cardiomyocytes, H2O2 injury protection, ATPLite, 2 h; protection from H2O2 cell death, % at 20 µM; actives 0.63% (n = 360,000);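 active means compounds giving at least 50% protection of heart cells from peroxide-induced death in the single-dose screen, raw or plate-pattern-corrected value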;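 further: 0% = DMSO wells with peroxide and 100% = DMSO wells without peroxide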
SMARCA2 conf: SMARCA2 activation, confirmation screen; shares compounds with SMARCA2 activ; MG213 cells, MMTV-luciferase with dexamethasone, luminescence, overnight; MG213 cells expressing E1A, Rb sequestered; DMSO wells 0%, reference activator 100%; activation, % at 9.1 µM; actives 30% (n = 3,500); AID 652260;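 active means activation above its plate's cutoff, the mean activation of tested wells plus 3 SD, cut at about 7.9% in these data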
VP16 Luc act: counter-screen for SMARCA2 activators: GAL4-VP16 luciferase reporter activation | HEK293 GAL4-VP16 pG5luc reporter, luciferase luminescence; scaled: DMSO wells 0%, SAHA wells 100% | actives 41% (n = 3,500) | shares compounds with SMARCA2 activ | activation, % at 9.1 µM;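 active means activation above the solvent-only control well mean plus 3 SD, averaged across control plates, cut at about 5.2% in these data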
An asterisk follows results filed as active; . = not tested or not shown.

SMILES	Gli-Sufu antag	GalR3 antag	GAA850 FXN act	COUP-TFII inh	SMARCA2 activ	Cardio protect	SMARCA2 conf	VP16 Luc act
c1ccc(N=Nc2ccc3cccccc2-3)cc1	-5.6	1.9	6.8	-25.5	9.6*	-14.3	13.7*	13.2*
O=C(CNC(=O)c1cccs1)OCC(=O)c1ccc(Cl)cc1	1.4	-4.6	-0.1	6.2	0.1	1.0	.	.
C/C(=N\Nc1ccc(Cl)c(C(=O)O)c1)c1ccccn1	-5.7	-5.8	2.9	-4.6	13.2*	-2.8	3.1	2.7
COc1cccc2c(N/N=C/c3ccc(O)c(O)c3)cc(C)nc12	-12.2	-7.4	4.6	4.5	4.9	20.5	.	.
Cc1c2ccncc2cc2c1[nH]c1ccccc12	16.5	-6.3	-4.0	10.4	3.0	-10.5	.	.
CCS(=O)(=O)N1CCC2(CC1)OCCN2S(=O)(=O)c1ccccc1	.	-6.2	-1.6	-16.4	4.5	-2.3	.	.
O=C(NNC(=O)C1[C@H]2CCCC[C@@H]12)NC1CCCCC1 (some centres undefined)	-3.7	-0.8	2.1	-6.3	1.8	2.0	.	.
O=C(Nc1ccc(CN2CCS(=O)(=O)CC2)cc1)c1ccccc1	1.3	-2.7	1.8	-4.6	-1.0	-2.6	.	.
O=C(O)c1cccc(Nc2c([N+](=O)[O-])c(=O)oc3ccccc23)c1	-13.9	-0.4	1.6	-6.9	8.9*	3.5	-2.7	0.6
Cc1cc(OCC(=O)NC(Cc2ccc(Cl)cc2)C(=O)O)c2c(C)c(C)c(=O)oc2c1 (centres undefined)	-10.1	-0.8	-0.3	1.4	-1.6	-0.1	.	.
COc1ccc(C(=O)/C=C/c2cccs2)c(OC(=O)N2CCOCC2)c1	3.4	-4.5	1.9	-9.1	0.7	-1.4	.	.
NC(=O)c1ncn([C@@H]2O[C@H](CNCc3cccn3-c3ccncc3)[C@@H](O)[C@H]2O)n1	-14.6	0.4	0.2	-9.2	8.4*	4.1	-0.3	-1.4
Cc1ccc(CSCC(Nc2ccc(C(=O)O)cc2[N+](=O)[O-])C(=O)O)cc1 (centres undefined)	1.5	-1.7	-1.1	8.4	9.0*	3.2	0.3	-0.8
O=C(Nc1cc(S(=O)(=O)Nc2ccc(Cl)cc2)ccc1O)c1ccc(S(=O)(=O)N2CCCCCC2)cc1	3.3	-4.2	2.7	-2.7	-1.6	-25.7	.	.
Cc1nc(NC(=O)CSc2cc(C)c3ccccc3n2)c(Cl)cc1Cl	3.1	-5.5	2.2	13.9	-3.0	-6.0	.	.
CC(C)n1c(/C=C/[C@@H](O)C[C@@H](O)CC(=O)O)c(-c2ccc(F)cc2)c2ccccc21	-18.5	.	-2.4	-19.6	12.3*	7.4	24.8*	3.3
Cc1cc(C)cc(N(CC(=O)NC2CCC(C)CC2)S(=O)(=O)c2ccccc2)c1 (centres undefined)	.	.	.	-15.5	-1.7	.	.	.
CC(=O)N(Cc1cc(=O)[nH]c2ccccc12)c1ccccc1	3.3	-6.0	0.8	9.5	-4.1	1.2	.	.
COc1cc(-c2nc3ccccc3nc2-c2ccc(O)c(OC)c2)ccc1O	5.0	-3.9	0.7	-12.8	-2.6	10.5	.	.
COC(=O)[C@]12C[C@H](CC(=O)N3CCCCC3)C(=O)N(CCc3ccc(OC)c(OC)c3)C1=C[C@H](C1CCCC1)O[C@@H]2C	.	.	.	-24.9	4.2	.	.	.
CC(C)c1ccc2[nH]c3nc(SCC(=O)N4CCOCC4)nnc3c2c1	-24.0	-5.9	1.9	3.0	9.7*	-4.8	3.7	5.8*
CCCCN(C)C(=O)c1sc(=O)n(Cc2ccccc2C#N)c1C	.	2.5	-0.9	6.7	1.5	-0.9	.	.
COc1cccc(C(C)(O)c2nc(-c3ccc4c(c3)OCO4)cs2)c1 (centres undefined)	.	-5.7	-0.8	3.6	-6.7	-7.6	.	.
Cc1csc2c(=O)sc(NC(=O)c3ccc(F)cc3Cl)nc12	1.0	-0.3	0.4	10.8	10.7*	-5.5	-5.7	-0.3
CN1OC[C@@H]2CN(S(=O)(=O)c3ccccc3)[C@H](c3ccc(-n4ccnc4)cc3)C[C@@H]21	.	-3.4	.	7.2	2.2	2.2	.	.
SMILES	Gli-Sufu antag	GalR3 antag	GAA850 FXN act	COUP-TFII inh	SMARCA2 activ	Cardio protect	SMARCA2 conf	VP16 Luc act
c1ccc(Cn2ccc3ccc(-c4ccc5ccn(Cc6cccc(-c7cccs7)c6)c5c4)cc32)cc1	.	.	.	-5.9	-4.5	.	.	.
Cc1noc(C)c1CSc1nc2ccccc2s1	-10.9	-0.7	4.0	-2.6	0.5	-11.0	.	.
CC(=O)C1CCC2C3CC=C4CC(SC(=N)N)CCC4(C)C3CCC12C (centres undefined)	2.6	-0.6	-2.5	34.7	10.3*	-21.8	-6.1	1.3
O=C(Nc1nc(-c2cc3ccccc3oc2=O)cs1)c1ccco1	-15.7	-0.9	1.6	-7.6	16.8*	20.5	-0.7	2.2
Cc1cc(NC(=O)c2ccccc2)sc1C	12.2	-1.7	3.5	-49.2	19.1*	-14.5	7.6	8.6*
O=C(Nc1ccc(NC(=O)C2CC2)nc1)c1ccccc1F	-3.2	-8.1	2.4	-13.9	8.6*	1.9	7.6	5.3*
C/C(=N\Nc1ccc(Cl)c(C(=O)O)c1)c1cccc2ccccc12	-1.4	-6.8	3.0	-6.1	3.1	-0.1	.	.
Cc1ccc(C(=O)OCC(=O)Nc2ccc(C)c(S(=O)(=O)N3CCCCC3)c2)o1	.	-3.8	-0.5	12.6	-4.3	-18.4	.	.
COc1cccc(NC(=S)NC(=O)/C=C/c2ccco2)c1	-9.2	-4.0	-0.3	-14.2	1.9	1.1	.	.
CC1CCN(c2ccc(C(=O)O)cc2NS(=O)(=O)c2ccccc2)CC1	.	.	.	23.4	-2.7	.	.	.
CCOc1ccc(NC(=O)CSc2nccn2C)cc1	25.4	6.6	2.5	-26.4	8.8*	1.9	6.0	4.4
C/C(=N/NC(=O)c1ccco1)c1ccc(NC(=O)c2ccc(Br)o2)cc1	-40.9	-3.2	3.1	-28.2	9.5*	28.8	1.7	9.7*
O=C(Nc1ccc(-c2csc(-c3ccccc3)n2)cc1)c1ccccc1Cl	-8.2	-6.5	-2.0	-2.2	-2.7	-9.3	.	.
CN1CCN(C2CN(Cc3cn(Cc4ccc(C(F)(F)F)cc4)nn3)S(=O)(=O)C2)CC1 (centres undefined)	.	-1.4	.	-1.8	-5.1	.	.	.
Cc1cc(C(=O)NCc2cccnc2)cs1	.	.	1.2	.	.	-4.4	.	.
COc1ccc(COC(=O)N/N=C/c2cccs2)cc1	-27.5	-6.7	2.8	-27.9	9.3*	-3.4	3.0	3.4
COc1ccc(-c2noc(-c3ccc4c(c3)OCO4)n2)cc1	-120.8	-4.2	5.8	-39.0	14.5*	-16.7	15.4*	9.3*
CCS(=O)(=O)c1c([N+](=O)[O-])ncn1C	-7.0	-5.2	1.3	-7.6	15.1*	-16.8	12.2*	1.7
Cn1sc2ccccc2c1=O	.	-6.8	-0.8	5.2	12.8*	-28.8	16.4*	2.4
COc1cc(OC)cc(C2=Cc3ccccc3C(CC(C)=O)N2c2ccc(C#CC3(N)CCCCC3)cc2)c1 (centres undefined)	.	-1.3	.	-2.7	-0.8	.	.	.
